Screening data from PubChem.
ALOX12 inh: Primary qHTS assay for inhibitors of human arachidonate 12S-lipoxygenase (ALOX12): Round 2. purified 12hLO, xylenol orange hydroperoxide absorbance. Potency, µM (top dose mostly 108 µM), most hits filed as inhibitors. 1.1% of 580,000 active. AID 1671190, 2021
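Hydroperoxide product was detected by ferrous iron/xylenol orange as the 573 to 405 nm absorbance ratio. Arachidonic acid at 40 uM (final) was turned over for 30 min at room temperature by 150 nM human 12hLO, pH 7.0 Hepes buffer, after 15 min compound preincubation.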
Glioma ERSR ind: qHTS for Inducers of the Endoplasmic Reticulum Stress Response (ERSR) in Human Glioma: qHTS; Potency, µM, most hits filed as activators; AID 602332, 2012; U87-MG GRP78 promoter luciferase reporter, 16 h; 0.02% of 420,000 active; further: series mostly up to about 76 µM; nearly all actives have a fitted effect of over 35% in size
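Stably transfected U87-MG glioma cells carrying a GRP78-based luciferase sensor; 16 h compound incubation. Luminescence end-point read 10 min after Bright-Glo addition at room temperature.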
PTHR1 agonist: qHTS for PTHR1 Agonists: Primary Screen | Parathyroid hormone/parathyroid hormone-related peptide receptor (Homo sapiens), Q03431 | HEK293 GP2 PTHR1 cells, GloSensor cAMP luminescence, 1 h | Potency, µM (series often up to 115 µM), hits mostly activators | 0.075% of 410,000 active; further: nearly all actives have a fitted effect of over 55% in size
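HEK-293-derived GP2 cells expressing PTHR1 and a GloSensor cAMP reporter, 3,000/well, plated overnight, given luciferin plus IBMX (each 0.5 mM as added) for 1 h at 37 °C, then compound for 1 h at 37 °C. Luminescence was read after 15 min at room temperature.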
GLP1R inv ag: qHTS of GLP-1 Receptor Inverse Agonists (Inhibition Mode); 1.6% of 410,000 active; AID 624417, 2012; Glucagon-like peptide 1 receptor (Homo sapiens), P43220; HEK293 GLP-1R CRE-luciferase, luminescence, 24 h; GLP-1R form is constitutively active; Potency, µM (doses to about 38.3 µM), actives largely listed as inhibitors; further: nearly all actives have a fitted effect of over 55% in size
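Inverse agonists were sought by their lowering of basal cAMP reporter luciferase output in HEK293 cells stably carrying constitutively active human GLP-1R, after 24 h compound treatment.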
GLP-1R agonist: qHTS of GLP-1 Receptor Agonists. Glucagon-like peptide 1 receptor (Homo sapiens), P43220. HEK293 GLP-1R CRE-luciferase, luminescence, 4-6 h; cells express a hypersensitive GLP-1R form. Potency, µM (top dose mostly 45.6 µM), hits mostly activators. 0.007% of 380,000 active. AID 624172, 2012
GLS inhibitor: qHTS for Inhibitors of Glutaminase (GLS) | GLS enzymatic activity, qHTS titration | Potency, µM (highest dose often 45.5 µM), usual class: inhibitors | 0.21% of 410,000 active | AID 624170, 2012
Target sequence (O94925 whole entry, looked up): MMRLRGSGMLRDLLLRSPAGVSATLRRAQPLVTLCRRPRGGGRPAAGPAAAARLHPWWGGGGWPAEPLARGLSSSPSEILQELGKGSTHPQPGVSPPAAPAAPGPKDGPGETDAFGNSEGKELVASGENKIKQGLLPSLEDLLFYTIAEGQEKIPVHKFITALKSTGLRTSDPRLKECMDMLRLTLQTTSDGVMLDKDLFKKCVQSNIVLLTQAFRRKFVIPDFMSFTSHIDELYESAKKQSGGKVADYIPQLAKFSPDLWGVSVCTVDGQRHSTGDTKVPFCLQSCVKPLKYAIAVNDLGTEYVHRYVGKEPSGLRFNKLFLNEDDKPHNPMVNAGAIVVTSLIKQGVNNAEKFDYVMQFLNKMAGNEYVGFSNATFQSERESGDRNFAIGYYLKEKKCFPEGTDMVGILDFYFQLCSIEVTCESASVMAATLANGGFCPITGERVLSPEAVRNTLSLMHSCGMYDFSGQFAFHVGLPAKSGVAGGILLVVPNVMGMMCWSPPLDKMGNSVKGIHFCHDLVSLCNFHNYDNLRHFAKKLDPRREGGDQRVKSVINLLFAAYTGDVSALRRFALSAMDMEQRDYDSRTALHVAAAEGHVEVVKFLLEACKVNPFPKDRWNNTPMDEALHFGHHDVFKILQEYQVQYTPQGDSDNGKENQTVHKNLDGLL
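hKGA; 45 mM KH2PO4 pH 8.2 + 0.02% Tween-20; cpd via pin tool; 1 mM Gln soln; GluOx/HRP/Amplex Red; RT 30 min; fluor. t0 & final.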
Large screens that a line does not name were inactive. Rows were chosen to be rich in hits. Some 2.3% of all compounds tested hit in one or more screens of this group. The call rests on the fitted dose curve; in most records, active means well fitted curve in the direction sought with a large enough effect; inconclusive means small, poorly fitted or top-dose-only effect, or another doubt; inactive means no such curve, though single readings can be large; an effect the other way counts as inactive or inconclusive.

COc1ccc(C2=Nc3ccccc3OC2)cc1	ALOX12 inh 45µM, GLS inhibitor inconclusive
CCn1c(=S)sc2c(=O)n(CC(=O)Nc3cccc(Cl)c3)c(C)nc21	GLP1R inv ag 7.94µM
O=C(N/N=C/c1cccs1)c1cccc(Br)c1	none (no result: Glioma ERSR ind, PTHR1 agonist, GLP1R inv ag, GLP-1R agonist, GLS inhibitor)
Cc1c(C(=O)N(C)C2CCCCC2)sc2ncnc(N3CCN(c4ccccc4F)CC3)c12	GLP1R inv ag 13µM (no result: ALOX12 inh)
Cc1cc(=O)n(Cc2ccccc2)c(O)c1C#N	ALOX12 inh 18µM
CN(Cc1ccccc1)C(=O)C1CCN(S(=O)(=O)c2cccc3nonc23)CC1	GLS inhibitor 10µM
Clc1cccc(N/N=C/c2ccc(N3CCOCC3)s2)c1	ALOX12 inh inconclusive, GLP1R inv ag 2.8µM
COc1cc(/C=C2\SC(=S)N(CCC(=O)N3CCCCC3)C2=O)cc(OC)c1OC	GLP1R inv ag 10µM
COc1ccc(C(=O)c2ccc(Cl)cc2)c2ccccc12	GLP1R inv ag 10µM
CSc1cccc(NC(=O)c2ccc3c(c2)N(C)C2CCCCCN2C3=O)c1 (configuration not stated)	none (no result: Glioma ERSR ind, PTHR1 agonist, GLP1R inv ag, GLP-1R agonist, GLS inhibitor)
CCN(CC)S(=O)(=O)c1ccc2c(c1)N(CC(=O)NCCCN1CCN(c3cc(Cl)ccc3C)CC1)C(=O)CO2	ALOX12 inh inconclusive, GLP1R inv ag 11.2µM
CC12CC(NC(=O)N1c1cccc(C(=O)NCc3ccc4c(c3)OCO4)c1)c1cc(Cl)ccc1O2 (configuration not stated)	ALOX12 inh inconclusive, GLP1R inv ag 1.6µM
O=C(Cc1ccc(F)cc1)Nc1nc(-c2ccc(F)cc2)cs1	none
COc1ccc(/C=C2\SC(=S)N(CCCC(=O)Nc3ccc(O)cc3)C2=O)cc1	GLP1R inv ag inconclusive
FC(F)Oc1ccc(NC(=S)NC2CCSc3ccccc32)cc1 (configuration not stated)	ALOX12 inh inconclusive, GLP1R inv ag inconclusive
NC(=O)c1ccc(Cn2c(C(=O)c3cc(Cl)c(N)c(Cl)c3)c3ccccc3[n+]2[O-])cc1	ALOX12 inh 18µM
CSc1ccc(CN(C)C(=O)C(c2ccccc2)c2ccccc2)cc1	GLP1R inv ag 10µM
Cc1c(O)ccc(-c2n[nH]c(C(=O)O)c2-c2nc3ccccc3s2)c1O	ALOX12 inh 35µM
CC1=NOC(=O)/C1=C\c1ccc(-c2ccc(Br)cc2C(=O)O)o1	ALOX12 inh inconclusive
COc1ccc(-c2cc3ccc(OCCN4CCN(CCO)CC4)cc3oc2=O)cc1	none (no result: Glioma ERSR ind, PTHR1 agonist, GLP1R inv ag, GLP-1R agonist, GLS inhibitor)
COc1ccc(C(=O)N2CCC(c3nn(-c4ccc(Cl)cc4)c(=O)[nH]3)CC2)cc1	ALOX12 inh 35.5µM (no result: Glioma ERSR ind, PTHR1 agonist, GLP1R inv ag, GLP-1R agonist, GLS inhibitor)
O=S(=O)(Nc1nc2ccccc2nc1N1CCN(c2ncccn2)CC1)c1ccccc1	none (no result: Glioma ERSR ind, PTHR1 agonist, GLP1R inv ag, GLP-1R agonist, GLS inhibitor)
NC(=O)c1ccc(Cn2c(C(=O)c3ccc(Cl)cc3)c3ccccc3[n+]2[O-])cc1	ALOX12 inh inconclusive
Cc1cc(/C=C2\SC(=S)N(C)C2=O)c(C)n1-c1cccc(O)c1	ALOX12 inh inconclusive, GLP1R inv ag 2.8µM
O=C(/C=C/Nc1ccccc1Br)c1ccccn1	GLP1R inv ag 2µM
COc1ccc(-n2c(C)cc(/C=C3/SC(=S)N(C)C3=O)c2C)cc1	none
Cc1ccc(NC(=O)CN(C)C(=O)c2ccccc2Cc2ccccc2)cc1	GLP1R inv ag 10µM
Cc1ccc(N2N=C(c3ccc(F)cc3)CC2c2ccco2)cc1 (configuration not stated)	ALOX12 inh 25µM, GLP1R inv ag inconclusive
CC(C)c1nn2c(=O)cc(COC(=O)COc3ccccc3Cl)nc2s1	none (no result: Glioma ERSR ind, PTHR1 agonist, GLP1R inv ag, GLP-1R agonist, GLS inhibitor)
COc1cc(C2NC(=O)NC(C)=C2C(=O)OCC(F)(F)F)ccc1O (configuration not stated)	none (no result: Glioma ERSR ind, PTHR1 agonist, GLP1R inv ag, GLP-1R agonist, GLS inhibitor)
O=C(NCCSc1ccc(Cl)cc1)c1ccc(CN2CCOCC2)cc1	none
